Pf Dd2 growth = qHTS Primary assay for Inhibitors of Plasmodium falciparum Dd2 growth in vitro | P. falciparum Dd2 growth, SYBR Green, 72 h | hit rate 4.3% among 120,000 | Potency, µM (series often up to 28.9 µM), for the others: at the top dose activity, negative = inhibition, most hits filed as inhibitors; active = well fitted inhibition curve with a large enough effect;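 also: plate controls were DMSO vehicle for no effect and reference drug for full effect; nearly all actives have a fitted effect of over 65% in size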
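Infected erythrocytes (Dd2, 0.3% parasitemia, 2.5% hematocrit final) are added to compound in RPMI-1640/Albumax II medium, grown 72 h at 37C in low oxygen, then lysed with saponin/Triton-X containing SYBR Green and read by fluorescence.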
* = called active by the depositor; i = inactive; ! = not active in a repeat; [ ] = another dose, or the depositor's remark. This is one part of a sample in which hits are shown more often than they occur. Potency is read from the fitted curve at half-maximal effect.

SMILES	Pf Dd2 growth
Cc1c(-c2ccccc2)c(=O)oc2c(CN3CCN(C)CC3)c(O)ccc12	3.98µM*
COc1ccc(-c2[nH]ncc2C(=O)NCc2cccc(OC)c2)cc1	22.1%
O=C(Cc1c[nH]c2ccccc12)NCC(=O)N1CCCCCNC(=O)CC1c1ccccc1 (centres undefined)	-16.8%
CCn1cc(CN2CCC(Oc3ccc4ccccc4c3)(C(=O)O)CC2)c(C)n1	-14.8%
Cc1c(C(=O)OCC2CCCCC2)[nH]c2c1C(=O)CC(c1ccc(Cl)cc1)C2 (centres undefined)	2.9%
CC(C)N[C@@H]1CC[C@@H]1NC(=O)c1cc2c(C(F)(F)F)nn(C)c2s1	-26.4%
COCCNC(=O)c1ccc(-n2c(-c3ccccc3)cc3c2CCCCC3)cc1	-20.6%
CCOC(=O)N1CCc2c(sc3c2c(=O)n(Cc2ccccc2)c(=O)n3Cc2cccc(Cl)c2)C1	11.2µM*
CC1Oc2ccc(NC(=O)Nc3ccccc3)cc2CN(Cc2ccccc2)C1=O (centres undefined)	i
CCOC(=O)c1cccc(Nc2cc(-c3ccccc3)ncn2)c1	6.2%
Cc1c(CCNC(=O)Cc2ccc(F)cc2)sc2nc(-c3ccc(F)cc3)nn12	4.2%
CCC(=O)Oc1c(Sc2ccc(Cl)cc2)c(C)nn1-c1ccccc1	-21.9%
COc1ccc(S(=O)(=O)NC[C@H]2C[C@@H]3CCN2C[C@@H]3CN2CCCCC2)cc1	i
COc1ccc(CCNc2nc(SCc3cccc(F)c3)nc3ccccc23)cc1OC	-18.1%
O=C(c1ccccc1OCC1CCCN(Cc2ccncc2F)C1)N1CCOCC1 (centres undefined)	i
COCCOC1CN(C2CCN(Cc3ccc(C)o3)CC2)C12CCCCC2 (centres undefined)	5.01µM*
CCCN1CCN(c2cc3c(cc2F)c(=O)c(S(=O)(=O)c2ccc(Cl)cc2)cn3C)CC1	10µM*
COc1ccccc1CN1CC[C@@H]2OCC(=O)N(Cc3c[nH]c4ccccc34)[C@H]2CC1	4.47µM*
Cc1ncsc1CN1CCc2nn(CC3CC3)c(=O)n2CC1	16.7%
Cc1cc(C)n(CCC(=O)N[C@@H]2CN(c3ccncn3)C[C@H]2CN(C)C)n1	19.6%
Cc1cc(C)n(C2CCN(c3ncnc4c3c(C)nn4C)C2)n1 (centres undefined)	-12.3%
COc1ccc(S(=O)(=O)N2CCCCC2)cc1C(=O)Nc1cccc(C(F)(F)F)c1	i
Cc1cc(C(=O)N(C)CC2CCCN(CCc3ccccc3F)C2)n[nH]1 (centres undefined)	-27.9%
CN(C)C(=O)C1CN(C(=O)Nc2ccc(F)cc2)CC12CCOCC2 (centres undefined)	17.3%
Fc1ccc(-c2cnc3n2C[C@H](CN(Cc2ccccc2)Cc2ccccc2)OC3)cc1	6.31µM*
SMILES	Pf Dd2 growth
CCN(CC)Cc1cnc2c(C(=O)N3CCCC(CCCO)C3)cnn2c1 (centres undefined)	-3.1%
CCc1nn(-c2ccc(F)cc2)c(Oc2ccccc2)c1CCC(=O)N1CCCC1	i
Cc1c(C)n(Cc2ccc(F)cc2)c2ccc(C(=O)NCc3ccco3)cc12	3.55µM*
O=C(Cn1ccn2nc(-c3ccc(F)cc3)c(CO)c2c1=O)Nc1ccc2c(c1)OCO2	-20.6%
CN1C(=O)C(CC(=O)NCC2CCN(Cc3cccc(F)c3)CC2)=C2CCCCC21 (centres undefined)	i
CSc1cccc(NC(=O)Nc2cccc(-c3ccc(N4CCCC4)nn3)c2)c1	-0.1%
COc1cccc(N2C(=O)NC(=NC3CCCCC3)C23CCN(Cc2cccnc2)C3)c1 (centres undefined)	-24.0%
Cc1ccc(NC(=O)c2sc(-n3nc(C)c(Cc4ccc5c(c4)OCO5)c3C)nc2C)cc1Cl	-18.9%
Cc1cc(N2CCC3(CCCN(C)C3=O)C2)c2ccccc2n1 (centres undefined)	26.6%
COc1cc(-c2onc(C)c2C(=O)NCCCc2ccccc2)cc(OC)c1OC	11.2µM*
CN(C)CCNC(=O)c1cccc2c1CCN2C(=O)Nc1ccccc1	-18.0%
Cn1nccc1OCc1cn2c(=O)n(C)cc(-c3ccccc3F)c2n1	i
Cc1ccccc1Nc1c(-c2ccc(N3CCOCC3)cc2)nc2cccc(C)n12	10µM*
CCOCC(=O)N1CCC2(CC1)CC(N(Cc1ccc(F)cc1)C1CC1)CCO2 (centres undefined)	-32.6%
Cc1ccc(F)c(OCC(=O)c2ccc3c(c2)N(C(C)C(=O)NCc2ccco2)C(=O)CO3)c1 (centres undefined)	i
Cc1ccc(C(N)=O)cc1-c1cc(NCc2cccnc2)nc2[nH]ccc12	-14.8%
COc1ccc(Cn2c(C3CCN(C(=O)c4ccc(OC)cc4)CC3)n[nH]c2=O)cc1	-23.5%
O=C(C1CCCC1)N1CC2(Cc3ccccc3NC2=O)C1	8.3%[44.1 µM]
COc1ccc(C(=O)N2CCCC3(C2)C(=NC2CCCCC2)NC(=O)N3c2cccc(OC)c2)cc1 (centres undefined)	8.4%
COc1ccc(NC(=O)c2c(NCc3cccs3)sc3c2CCCC3)cc1	7.94µM*
Cc1nn(-c2ccc(C(C)C)cc2)c(C)c1[C@@H]1C=C[C@@H](NCc2ccc(F)cc2)C1	3.98µM*
Cc1ccc([S+](=O)([O-])NC[C@@H]2CC[C@H]3C[C@@H]2C3(C)C)cc1	i
O=C(NCCCN1CCCC1=O)C1Cn2cccc2C(=O)N1Cc1ccccc1 (centres undefined)	19.2%
Cn1ncc(C(=O)N2CCN(c3ccccc3)CC2)c1C1CCN(C(=O)OC(C)(C)C)CC1	i
CCC(C(=O)Nc1ccc(C(C)=O)cc1)n1cnc2nc3c(cc2c1=O)CCCC3 (centres undefined)	10µM*
SMILES	Pf Dd2 growth
CNC(=O)[C@@H]1C[C@H](Oc2ccccc2)CN1C(=O)Nc1ccccc1	-8.3%
N#Cc1cccc(NC(=O)O[C@@H]2CO[C@H]3[C@@H]2OC[C@@H]3Nc2nccc(-c3cccc(C#N)c3)n2)c1	i
COc1ccc(CCNC(=O)CSC2=Nc3ccccc3C3=NC(CCC(=O)NCc4ccccc4)C(=O)N23)cc1OC (centres undefined)	-6.4%
CCc1ccc2oc(C(=O)Nc3nonc3CC)c(C)c2c1	-22.3%
O=C(NCCc1ccc(Cl)cc1)c1ccc2c(c1)N(Cc1c(F)cccc1Cl)C(=O)CS2	i
CCCCC1CN(c2ccc(Cl)cc2)C(=O)CN1C(=O)CNC(=O)OC (centres undefined)	-9.5%
CCN1c2cc(C(=O)Nc3ccc(N(C)C)cc3)ccc2C(=O)N2CCCCCC21 (centres undefined)	-1.3%
CC(C)COc1ccc(C2=NC(c3ccncc3)=Nc3ccc(F)cc3N2)cc1	-2.4%
CNCc1ccccc1C(F)(F)F	50.0%[44.1 µM]
N#Cc1cccc(C(=O)NCC(=O)N2CCCCCCNC(=O)CC2c2ccccc2)c1 (centres undefined)	-23.1%
COc1cccc(C(=O)Nc2ccc(S(=O)(=O)N(Cc3ccccc3)c3ccccc3)cc2)c1	47.9%
CCOC(=O)c1csc(NC(=O)CC[C@H]2NC(=O)c3ccccc3NC2=O)n1	-7.4%
CC1CCN(C(=O)CN2C(=O)NC3(CCCCC3)C2=O)CC1	-10.2%
Cn1ccnc1C(=O)N1CCc2nn(C)c(=O)n2CC1	51.1%
Cc1noc([C@@H]2CN(Cc3c(C)n[nH]c3C)C[C@H]2CO)n1	34.2%
COc1ccc(C(=O)N2CCC(N3C(=O)[C@H](OC)[C@@H]3c3ccncc3)CC2)cc1	13.6%
COC(=O)[C@@H]1Cc2ncn(Cc3ccc(Cl)cc3)c2CN1S(=O)(=O)c1ccc(NC(C)=O)cc1	-7.1%
O=C(c1cncc(Br)c1)N1CCC2(CC1)CC(O)CCO2 (centres undefined)	13.5%
O=C(c1ccc(F)cc1Cl)N1C[C@@H](CO)[C@H](c2ccccn2)C1	3.2%

Source: PubChem (National Center for Advancing Translational Sciences (NCATS))
